Screening results deposited in PubChem by National Center for Advancing Translational Sciences (NCATS).
In the library only some 19% were active in any assay of this set; here they are far more common.
HT1080 IDH1KD tx: qHTS for induction of synthetic lethality in tumor cells producing 2HG: qHTS for the HT-1080-IDH1KD cell line | Potency, µM (top dose mostly 46.1 µM), for the others: at the top dose activity, negative = toxicity, usual class: cytotoxic | 2% of 360,000 active | HT-1080 IDH1 knockdown viability, ATP luminescence, 48 h;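 also: potency is read from the fitted curve at half-maximal effect; 0% = DMSO wells and -100% = cell-free medium wells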
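IDH1KD HT-1080 cells, 750/well, RPMI + 5% FBS; compound pinned after 2 h settling; 48 h, 37 °C; CellTiter-Glo luminescence; % activity normalised to DMSO and no-cell wells; curves fitted, classed by r2 and efficacy.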
HT1080-NT tox: qHTS for induction of synthetic lethality in tumor cells producing 2HG: qHTS for the HT-1080-NT fibrosarcoma cell line | 1.6% of 360,000 active | HT-1080-NT fibrosarcoma viability, CellTiter-Glo ATP luminescence, 48 h | Potency, µM (top dose mostly 46.1 µM), for the others: at the highest dose activity, negative = less viability, usual class: cytotoxic;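 also: NT is the 2HG producing partner of a matched IDH1 knockdown line; potency is read from the fitted curve at half-maximal effect; 0% = DMSO-treated cells and -100% = media-only wells without cells; nearly all actives have a fitted effect of over 55% in size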
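Read-out is CellTiter-Glo luminescence after 10 minutes at room temperature, following 48 hours' compound treatment of HT-1080-NT cells (750 cells/well, RPMI, 5% FBS, 37 degrees C).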
TDP1 cell CPT: qHTS for Inhibitors of human tyrosyl-DNA phosphodiesterase 1 (TDP1): qHTS in cells in presence of CPT; 12% of 420,000 active; chicken DT40 Tdp1-/-;hTDP1 cells + 20 nM CPT, ATP luminescence, 48 h; AID 686979, 2013; Potency, µM (top dose mostly 46.2 µM), for the others: at the highest dose activity change, negative = growth inhibition, actives largely listed as inhibitors; also: potency is read from the fitted curve at half-maximal effect; nearly all actives have a fitted effect of over 55% in size
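Chicken DT40 Tdp1-/- cells complemented with human TDP1, 400 cells/well, exposed to compounds plus 20 nM camptothecin for at least 48 h at 37 C; viability read as ATP content by CellTiter-Glo luminescence.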
IL-1B inflam inh: qHTS for Inhibitors of Inflammasome Signaling: IL-1-beta AlphaLISA Primary Screen. THP-1 LPS/ATP IL-1B secretion, AlphaLISA, 16 h; hits give low values. 4.7% of 360,000 active. activity change, % at 57.5 µM. AID 743279, 2014; in the data active = activity change below about -50%; inconclusive = mostly about -30% to -49%
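THP-1 cells pretreated 1 hr with compounds (up to 57.5 uM final), then stimulated with LPS (250 ng/mL final) plus ATP (1.25 mM final); secreted IL-1B measured by AlphaLISA after 16 hr, decreased signal indicating inhibition.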
DT40 TDP1 no CPT: qHTS for Inhibitors of human tyrosyl-DNA phosphodiesterase 1 (TDP1): qHTS in cells in absence of CPT. 15% of 420,000 active. AID 686978, 2013. DT40 Tdp1-/- hTDP1 cells, no CPT, ATP luminescence, 48 h. Potency, µM (top dose mostly 46.2 µM), inactives show at the top dose activity change, negative = growth inhibition, most hits filed as inhibitors; also: potency is read from the fitted curve at half-maximal effect; nearly all actives have a fitted effect of over 55% in size
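Seeded 400 DT40-hTDP1 cells/well (vehicle DMSO, no 20 nM CPT); pinned compounds; ≥48 hr at 37 °C; CellTiter-Glo luminescence as viability measure.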
* marks the source's active call; other numbers are inactive results; ? = inconclusive; nt = no result shown; [ ] = another dose, or the depositor's remark. Unless noted, calls follow the shape of the dose curve; as a rule, active = well fitted curve in the direction sought with a large enough effect; inconclusive = small, poorly fitted or top-dose-only effect, or another doubt; inactive = no such curve, though single readings can be large; an effect the other way counts as inactive or inconclusive. Unless noted, % is scaled to controls: 0 for no effect and ±100 for the full control effect.

SMILES | HT1080 IDH1KD tx | HT1080-NT tox | TDP1 cell CPT | IL-1B inflam inh | DT40 TDP1 no CPT
Cc1ccc(/C=C2/SC(=S)N(CCC(=O)N3CCN(C)CC3)C2=O)cc1 | -18% | -1% | ? | -26 | 18µM*
O=C(Cn1cc(CCO)nn1)N1CCNCC1 | 4% | 6% | -4% | 10 | -5%
Cc1ccccc1-n1nc2c(c1NC(=O)c1cc3ccccc3o1)CS(=O)(=O)C2 | -3% | 19% | -20% | -3 | 4%
COC(=O)/C=C/CC(C)OS(N)(=O)=O (stereo not drawn) | 10% | 16% | -2% | 27 | 12%
COc1ccc(NC(=O)CC2Nc3cc(C)c(C)cc3NC2=O)c([N+](=O)[O-])c1 (stereo not drawn) | -3% | -1% | ? | -6 | 5.8µM*
COc1ccc(NC(=O)N2c3ccc(OC)cc3C(C)=CC2(C)C)cc1 | -4% | -3% | ? | -1 | -19%
COc1ccccc1NC(=O)/C=C/c1ccc2c(c1)OCO2 | -15% | ? | 16µM* | 6 | ?
Cc1c(C)n(CCN(C)C)c2ccc(C(=O)OCCN(C)C)cc12 | ? | ? | ? | -25 | 21µM*
Cc1c(C(=O)NCCC2CCCN2C)cnn1-c1nccc(-c2ccccc2F)n1 (stereo not drawn) | nt | nt | -2%[9.04 µM] | nt | -16%
O=C(NNC(=S)Nc1ccccc1)C1CCCCC1 | -1% | -1% | -7% | -7 | 3%
CO[C@H]1CN(C)C(=O)c2cc(NC(=O)C3CCOCC3)ccc2OC[C@H](C)N(Cc2nccs2)C[C@H]1C | 12% | 14% | 1% | -62* | -6%
Cc1cccc(C)c1NC(=O)CSc1nc(C)c(CC(=O)c2ccc(Br)cc2)c(C)c1C#N | 14% | 34% | 21µM* | 24 | ?
COc1ccc(CN(C)C(=O)/C=C/c2ccc(S(=O)(=O)N3CCCCCC3)cc2)cc1 | -7% | -11% | ? | ? | 23µM*
CCC(C(=O)NCCC1=CCCCC1)c1ccccc1 (stereo not drawn) | 6% | 12% | ? | -1 | 15µM*
Cc1sc2ccccc2[n+]1Cc1ccccc1 | nt | nt | 0.79µM* | nt | 1.1µM*
O=C(COC(=O)c1ccc(-c2ccccc2)cc1)Nc1ccccc1-c1ccccc1 | -12% | 0% | ? | 0 | 10µM*
COc1cc(C2c3c([nH]c(=O)[nH]c3=O)Nc3ccc4ccccc4c32)ccc1O (stereo not drawn) | ? | -25% | -13% | -97* | -15%
CC(=O)Nc1scc(-c2ccccc2)[n+]1-c1ccc(C)cc1 | -9% | 1% | 15µM* | -20 | 13µM*
COc1ccc(S(=O)(=O)N(C)C[C@H]2Oc3ccc(NC(=O)Nc4ccccc4)cc3C(=O)N([C@H](C)CO)C[C@@H]2C)cc1 | 0% | -10% | ? | -30 | ?
CCN(CC)c1ccc(-c2n[nH]c(=S)n2-c2ccccc2)cc1 | 21µM* | ? | 18µM* | 23 | 23µM*
CNS(=O)(=O)c1cn(CC(=O)NCc2ccc(OC)cc2)cc1S(=O)(=O)NC | 9% | 0% | 11% | 5 | -5%
O=S(=O)(Oc1ccccc1N1CCCCC1)c1ccccc1 | 20% | 10% | -7% | 37 | ?
C/C=C/c1ccc(OCCn2nnc3ccccc32)c(OC)c1 | -4% | -16% | 18µM* | 0 | 15µM*
Cc1c(Cl)cccc1-n1ncc(C(=O)N2CCc3ccccc3C2)c1C1CCN(C(=O)OC(C)(C)C)CC1 | nt | nt | ? | nt | 21µM*
Cc1c(C(=O)NCc2ccccc2CN2CCCC2)oc2ccc(F)cc12 | -18% | 8%[9.24 µM] | 21µM* | -1 | ?
SMILES | HT1080 IDH1KD tx | HT1080-NT tox | TDP1 cell CPT | IL-1B inflam inh | DT40 TDP1 no CPT
CS(=O)(=O)Nc1ccc(C2=NN(S(C)(=O)=O)C(c3ccc4nccnc4c3)C2)cc1 (stereo not drawn) | 5% | 1% | -19% | 1 | 1%
Cc1ccc(-n2nc(C(=O)Nc3ccc(C)c(F)c3)c(=O)n(C)c2=O)cc1 | nt | nt | -15% | nt | -26%
COc1cccc(CNC(=O)C(=O)NCC2CCCN2S(=O)(=O)c2cc(C)ccc2C)c1 (stereo not drawn) | 1% | 8% | -22% | 1 | ?
CCOc1ccc(-c2nc(N)ncc2-c2ccccc2)c(O)c1 | ? | ? | 21µM* | ? | 15µM*
COc1ccccc1N1CCN(c2ncnc3c2oc2ccccc23)CC1 | ? | ? | 3.7µM* | 35 | 5.2µM*
Cc1ccc(-c2nnc(NC3CCCC3)s2)cc1 | 10% | 1% | -9% | ? | ?
CCc1cc2c(=O)[nH]c(N3CCCC3)nc2s1 | 9% | 6% | -1% | -14 | -7%
Cc1ccc(OCc2nc(-c3ccc(C(=O)N4CCN(c5cc(Cl)ccc5C)CC4)cc3)oc2C)cc1 | nt | nt | 23µM* | nt | 12µM*
CC(C)c1ccc(NC(=O)Nc2nnc([C@H]3C[C@H](O)[C@@H](CO)O3)s2)cc1 | 0% | 3% | -20% | 11 | -12%
O=C(NCc1ccc2c(c1)OCO2)C1CCN(S(=O)(=O)c2ccc(Br)s2)CC1 | -7% | -5% | -22% | -15 | 21µM*
CC(C)(C)NC(=O)c1oc2ccccc2c1COc1ccccc1 | -2% | 7% | ? | 12 | 13µM*
O=[N+]([O-])c1ccc(N2CCN(c3ccc(Cl)nn3)CC2)cc1NC1CC1 | 8% | 10% | -7% | 15 | -11%
O=C1N=C(N2CCOCC2)S/C1=C\c1ccncc1 | -2% | 13% | -11% | -5 | -16%
Cc1cc(C)cc(C(=O)N(NC(=O)Nc2ccc(Cl)cc2)C(C)(C)C)c1 | -23% | -17% | 15µM* | -30 | ?
COc1cccc(NC(=O)CN(C)C(=O)c2ccccn2)c1 | 0% | 4% | 16% | 22 | 7%
CCN1CCN(c2nc(C)c3c(n2)CC(C)CC3=O)CC1 (stereo not drawn) | 13% | 13% | -1% | -7 | -22%
CCCN1CNc2c(c(=O)[nH]c(=S)n2CCc2ccsc2)C1 | 20% | 15% | -19% | nt | ?
OC1(C2(O)CC(c3ccccc3)ON2)CCCCC1 (stereo not drawn) | -13% | -21% | ? | -69* | 18µM*
